{"source": "PubChem BioAssay AID1347417", "about": "(National Center for Advancing Translational Sciences (NCATS), 2020)", "note": "Screen size: about 120,000 compounds; about 5,300 (4.4%) were called active. Roughly 22% stayed inconclusive and do not appear here. Calls follow the shape of the dose curve; as a rule, active = well fitted inhibition curve with a large enough effect; inconclusive = small, poorly fitted or top-dose-only effect; inactive = no such curve, though single readings can be large or run the other way. Shown is part of a subset that was picked to be rich in actives. Entries that show only a call come without a potency. Potency is read from the fitted curve at half-maximal effect.", "data": [{"experiment": "qHTS Primary assay for Inhibitors of Plasmodium falciparum Dd2 growth in vitro; also: nearly all actives have a fitted effect of over 65% in size", "settings": "P. falciparum Dd2 growth, SYBR Green, 72 h; series mostly up to 28.9 µM", "how_it_was_run": "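Infected erythrocytes (Dd2, 0.3% parasitemia, 2.5% hematocrit final) are added to compound in RPMI-1640/Albumax II medium, grown 72 h at 37C in low oxygen, then lysed with saponin/Triton-X containing SYBR Green and read by fluorescence.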", "values": [{"compound": "C=CCN1CC2(CCC1=O)CCN(C(=O)[C@H](N)Cc1ccccc1)CC2", "Potency": "inactive"}, {"compound": "CCN1c2cc(C(=O)NCc3cccc(F)c3)ccc2C(=O)N2CCCCCC21", "note": "(centres undefined)", "Potency": "3.55 µM (active)"}, {"compound": "Cc1cn2nc(C(=O)N3CCC(NC(=O)CCc4ccccc4)CC3)cc2c(=O)[nH]1", "Potency": "14.1 µM (active)"}, {"compound": "CC(=O)N(C1CC1)C1CCOC2(CCN(C(=O)C3(c4ccccc4)CC3)CC2)C1", "note": "(centres undefined)", "Potency": "inactive"}, {"compound": "CC(C)c1ccc(N2C(=O)N[C@@H]3CCN(C(=O)c4ccc(C(C)(C)C)cc4)[C@@H]3C2=O)cc1", "Potency": "inactive"}, {"compound": "O=C(NCC1CC1)C1CCCN(C2CCN(Cc3ccncc3)CC2)C1", "note": "(centres undefined)", "Potency": "inactive"}, {"compound": "Cc1c(CNC(=O)c2ccc3c(c2)[nH]c(=O)n3C2CCC(O)CC2)cnn1C", "note": "(centres undefined)", "Potency": "inactive"}, {"compound": "O=C1Nc2ccccc2C12CCN([S+](=O)([O-])c1cccc(C(F)(F)F)c1)C2", "note": "(centres undefined)", "Potency": "inactive"}, {"compound": "COc1ccc(-c2ccccc2CN)cc1", "Potency": "7.94 µM (active)"}, {"compound": "COCc1nc(CCNC(=O)CCc2ccccc2)no1", "Potency": "inactive"}, {"compound": "C=CCNC(=O)CCc1c(CC)nn(-c2ccccc2)c1Oc1ccccc1OC", "Potency": "inactive"}, {"compound": "Fc1ccc(OCc2nc(C3CCNCC3)no2)cc1", "Potency": "inactive"}, {"compound": "Cc1ccc(C(=O)N2C[C@@H](Oc3cccnc3)C[C@H]2C(=O)N2CCOCC2)s1", "Potency": "inactive"}, {"compound": "COc1cc(NC(=O)NCC2CCN(Cc3ccc(C)cc3)CC2)cc(OC)c1OC", "Potency": "inactive"}, {"compound": "O=C(NCCc1ccc(Cl)cc1)c1ccc2nccn2c1", "Potency": "inactive"}, {"compound": "O=C(Nc1ccc2nc(SCCOc3ccccc3)sc2c1)c1ccco1", "Potency": "4.47 µM (active)"}, {"compound": "CC(=O)Nc1cccc(NC(=O)C2CC(=O)N(c3n[nH]c4ccccc34)C2)c1", "note": "(centres undefined)", "Potency": "inactive"}, {"compound": "COc1ccc(CNC(=O)[C@@H]2Cc3cn(Cc4ccncc4)c4cccc(c34)[C@H](CC(C)C)N2)cc1", "Potency": "inactive"}, {"compound": "Oc1ccccc1CN1C[C@H](O)C[C@H]1c1nc(Cc2ccc(F)cc2Cl)no1", "Potency": "inactive"}, {"compound": "COc1ccccc1CCC(=O)N1CCC[C@H]1c1nc(-c2ccccc2)no1", "Potency": "inactive"}, {"compound": "CN1CC(=O)N(c2ccccc2F)Cc2c(NCCc3ccc(F)cc3)ncnc21", "Potency": "inactive"}, {"compound": "COC(=O)c1ccccc1NC(=O)C(Cc1ccccc1)N1Cc2ccccc2C1=O", "note": "(centres undefined)", "Potency": "inactive"}, {"compound": "FC(F)(F)c1cccc(-c2cc(C3=CCOCC3)c3cncn3c2)c1", "Potency": "14.1 µM (active)"}, {"compound": "Cc1cc(=O)[nH]c(NCCNC(=O)c2cc(-c3cccn3C)n[nH]2)n1", "Potency": "inactive"}, {"compound": "COc1ccc(-c2noc(-c3cccn3CC(=O)Nc3ccccc3)n2)cc1F", "Potency": "1.58 µM (active)"}, {"compound": "Cc1cc2nc(NC(=O)c3ccc(S(=O)(=O)N4CCOCC4)cc3)sc2cc1C", "Potency": "inactive"}, {"compound": "CN1c2cc(C(=O)Nc3ccc(Cl)cc3)ccc2C(=O)N2CCCCCC21", "note": "(centres undefined)", "Potency": "inactive"}, {"compound": "COc1ccccc1C(=O)N1CCC(c2n[nH]c(=O)n2-c2ccc(C)cc2)CC1", "Potency": "inactive"}, {"compound": "CC1CCCN(c2cc3c(cc2F)c(=O)c(S(=O)(=O)c2cccc(Cl)c2)cn3Cc2ccccc2)C1", "note": "(centres undefined)", "Potency": "inactive"}, {"compound": "Cc1nn2c(c1-c1ccccc1N1CCCC1)N(C(=O)c1ccc(Oc3ccccc3)cc1)CCC2", "Potency": "inactive"}, {"compound": "N#Cc1ccc(S(=O)(=O)N2CC(n3cc(C(=O)NCc4ccccc4)nn3)C2)cc1", "Potency": "inactive"}, {"compound": "O=C(NC1CCCCCC1)c1ccc2c(c1)CC(=O)N2Cc1cccc(F)c1", "Potency": "inactive"}, {"compound": "O=c1cc(N2CCOCC2)cnn1Cc1cc(C(F)(F)F)ccc1F", "Potency": "inactive"}, {"compound": "Cn1nc2c(c1NC(=O)Cn1nc3c(cc1=O)CCCC3)CSC2", "Potency": "inactive"}, {"compound": "CC1CCCN(Cc2c(O)ccc3c(=O)c(Oc4ccc(C(C)(C)C)cc4)c(C(F)(F)F)oc23)C1", "note": "(centres undefined)", "Potency": "0.316 µM (active)"}, {"compound": "CCCn1c2ccccc2c2cnn(CC(=O)NCC3CCN(Cc4ccc(C)cc4)CC3)c(=O)c21", "Potency": "inactive"}, {"compound": "CCOC(=O)c1ccc(N2C(=O)c3[nH]nc(-c4ccccc4)c3C2c2ccc(C(C)C)cc2)cc1", "note": "(centres undefined)", "Potency": "7.94 µM (active)"}, {"compound": "COc1ccc(S(=O)(=O)c2cn(C)c3cc(N4CCCCC4)c(F)cc3c2=O)cc1", "Potency": "8.91 µM (active)"}, {"compound": "COC[C@@H]1CN(C(=O)c2cc(C)oc2C)C[C@H]1c1nc(C2CC2)no1", "Potency": "inactive"}, {"compound": "CCOC(=O)c1scc(-c2ccc(C)cc2)c1S(=O)(=O)Nc1cc(C)ccc1C", "Potency": "inactive"}, {"compound": "O=C(Nc1ccc(F)cc1F)N1CCC2(CC1)SCC(=O)N2c1ccc(Cl)cc1", "Potency": "inactive"}, {"compound": "CCOCCOC1CCN(C(=O)Cc2cccc(OC)c2)CC1", "Potency": "inactive"}, {"compound": "COCC(=O)NC[C@H]1CCN(Cc2cn(C)c3ccccc23)C[C@H]1N(C)C", "Potency": "inactive"}, {"compound": "COc1ccccc1Oc1ncccc1CNC(=O)c1ccc2n[nH]nc2c1", "Potency": "inactive"}, {"compound": "CCOc1cc(C(=O)N2CCC[C@H]2c2nc(-c3ccc(F)cc3)no2)cc(OCC)c1OCC", "Potency": "inactive"}, {"compound": "CCN1CC2(CCN(C(=O)c3cc4c(cc3OC)CCC4)CC2)OC1=O", "Potency": "inactive"}, {"compound": "Cc1cccc(-n2ncc(C(=O)N3CCC(C)CC3)c2C2CCN(C(=O)OC(C)(C)C)CC2)c1", "Potency": "inactive"}, {"compound": "COc1ccc(Cl)cc1NC(=O)CSc1nc(=O)[nH]c2c1CCCC2", "Potency": "inactive"}, {"compound": "O=C1NCc2ccccc2CC12CCCN(Cc1ccc(F)cc1O)C2", "note": "(centres undefined)", "Potency": "4.47 µM (active)"}]}]}
